Only some compounds are listed: those with a hit (about 2.4% of all), similar ones and a draw of the others.
HSF1 inh: HSF1 inhibition; 300,000 compounds, 0.77% hits; AID 2098; activity change, negative = inhibition, % at 7.5 µM (by protocol); NIH3T3-HGL HSE-luciferase, MG132-induced, luminescence 8 h; hits give low values;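 active = more than half of replicate wells show activity change below -50%, luminescence cut by over half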;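 also: luciferase reports HSF-1 transcriptional activity via heat shock element; 0% = median of DMSO wells and -100% = zero luminescence signal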
HSP90 refold inh: blocks HSP90-mediated luciferase refolding in reticulocyte lysate. Rabbit reticulocyte lysate, luciferase refolding luminescence, 3 h. inhibition, % at 5.6 µM. 290,000 compounds, 0.91% hits;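 active = inhibition above the screen-wide mean plus 3 SD, computed separately per campaign, cut at about 16% in these data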;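 also: 0% = DMSO wells and 100% = 60 µM geldanamycin wells; inhibitors lower the luminescence because luciferase stays unfolded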
C8 TRAIL sens: caspase-8 TRAIL sensitization. NB7+C8 cells + TRAIL, ATPlite viability luminescence. inhibition (viability loss, TRAIL sensitization), % at 10 µM. 360,000 compounds, 1% hits. AID 624354;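 active = compounds causing at least 50% loss of cell viability in the single-dose screen, relative to plate controls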
STAT1 blocker: inhibitors of IFN-gamma induced STAT1 signaling | NIH 3T3 STAT1-luciferase reporter, luminescence | inhibition, % at 5.5 µM | 200,000 compounds, 0.35% hits | AID 920;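 active = inhibition above a set limit, the mean inhibition across all tested compounds plus 3 SD, cut at about 34% in these data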;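 also: 0% = IFN-gamma with DMSO and 100% = IFN-gamma with 300 µM nifuroxazide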
PPC-1+TRAIL kill: kills PPC-1 cancer cells in the presence of TRAIL; PPC-1 cells + TRAIL, ATPLite viability luminescence; cell killing (% activity), % at 4 µM or 5 µM; 220,000 compounds, 0.41% hits; AID 1443;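 active = cell killing above 50% in the first pass at 4 µM, then a duplicate retest at 5 µM averaging 50% or more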;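 also: plate controls were cells with TRAIL plus DMSO for no effect and medium-only wells lacking cells for full effect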
STAT3 inh: reduces IL-6 driven STAT3 reporter signal; U3A cells, IL-6 STAT3-luciferase reporter, luminescence; host cell line lacks STAT1; inhibition, % at 5.5 µM; 190,000 compounds, 0.89% hits;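 active = inhibition above the mean inhibition across all screened compounds plus 3 SD, cut at about 44% in these data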;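 also: 0% = DMSO only wells and 100% = 100 µM nifuroxazide control wells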
* = called active by the depositor; · = no result given.

SMILES | HSF1 inh | HSP90 refold inh | C8 TRAIL sens | STAT1 blocker | PPC-1+TRAIL kill | STAT3 inh
COc1cc(/C=N/NC(=O)c2ccncc2)ccc1OC(=O)c1ccccc1Cl | 0 | -2 | -9 | 0 | -14 | 1
Cc1ccc(C)c(CC(=O)N2CCCCC2c2cc(C(=O)Nc3ccc(F)c(Cl)c3)no2)c1 (centres undefined) | · | · | 27 | · | · | ·
Cc1ccnc(NC(=O)CCC(=O)c2cccs2)c1 | -29 | · | 79* | · | · | ·
O=C(c1ccccc1)N(c1ccccc1)c1nccc2ccccc12 | · | · | 4 | · | · | ·
Cc1ccc(C(=O)NC(C(=O)Nc2cccc(S(N)(=O)=O)c2)C(C)C)cc1 (centres undefined) | 3 | 2 | -4 | · | -1 | ·
COc1ccc(C(C(=O)NC2CCCCC2)N(C(=O)CCl)c2ccc(Cl)cc2)cc1 (centres undefined) | -86* | 2 | 96* | 8 | 62* | 9
COc1cccc(C(=O)Nc2sc(C(C)C)cc2C(N)=O)c1OC | -79* | -1 | -7 | · | 2 | ·
COC(=O)Cc1ccc(NC(=S)N2CCCC(CO)C2)cc1 (centres undefined) | 0 | 4 | 75* | 3 | 63* | 6
CCOc1cc(/C=N/N=C(N)N)ccc1OCc1ccc(Cl)cc1 | 18 | 0 | 87* | 7 | 50* | 10
Cc1ccccc1C(=O)O/N=C(\N)c1ccncc1 | 9 | -1 | 52* | -37 | 13 | 6
COc1ccc(S(=O)(=O)N(C)C[C@@H]2OCc3cn(nn3)CCCC(=O)N([C@H](C)CO)C[C@H]2C)cc1 | · | · | -5 | · | · | ·
Cc1ccccc1-n1nnnc1Sc1nnnn1-c1ccccc1 | · | 2 | 55* | 26 | 9 | 0
Cc1cc(C)cc(N2C(N)=NC(N)=NC2c2cccc(Cl)c2)c1 (centres undefined) | -1 | 5 | 69* | · | · | ·
Cc1nnc(N2C(=O)c3cccc4cccc(c34)C2=O)s1 | -55* | 3 | -8 | -1 | 8 | 9
C/C=C/c1ccc(OCC(=O)Nc2ccc(OC)c(OC)c2)c(OC)c1 | -69* | -2 | -6 | 3 | 22 | 16
COc1ccc(CCNC(=O)Cc2cccs2)cc1 | -55* | -3 | -5 | -5 | 13 | 0
CN1N=C2c3ccccc3CCC2C1c1ccc(F)cc1 (centres undefined) | -8 | 6 | 0 | · | 13 | ·
O=C(c1cc(-c2ccc(Br)cc2)nc2ccccc12)N1CCN(c2ccccc2O)CC1 | 7 | · | 20 | · | · | ·
N=c1oc2ccccc2cc1C(=O)Nc1ccc(F)cc1 | 20 | 1 | 13 | · | · | ·
COc1ccc(Cc2c(-c3ccc(F)cc3)nc3ccc(Cl)cn23)c(C)c1 | · | · | -7 | · | · | ·
COC(=O)[C@@]12C[C@@H](CC(=O)NCCc3ccccc3OC)C(=O)N(CCc3ccc(OC)c(OC)c3)C1=CCC(C)(C)C2 | · | · | 12 | · | · | ·
CCOc1ccc(-c2c(C#N)c(N)nc3c2c(=O)n(C)c(=O)n3C)cc1OC | 0 | 1 | 86* | -4 | 28 | -2
O=C(NCc1ccccc1)c1cc(C2COCCN2C(=O)c2ccc(Cl)cc2)on1 (centres undefined) | · | · | -4 | · | · | ·
CS(=O)(=O)c1ccc2nc(NC(=O)c3cccc([N+](=O)[O-])c3)sc2c1 | 15 | -2 | 62* | · | · | ·
COC(=O)c1sc(NC(=O)c2cc(-c3ccccc3)nc3ccccc23)c(C#N)c1C | -10 | 4 | 52* | 7 | 17 | 49*
SMILES | HSF1 inh | HSP90 refold inh | C8 TRAIL sens | STAT1 blocker | PPC-1+TRAIL kill | STAT3 inh
COCCN(C(=S)Nc1cccc(OC)c1)C1CCN(C(C)=O)CC1 | 9 | 3 | -3 | 4 | 4 | 10
Cc1ccc2cc(NC(=O)C3(C)CCN3C(C)C)ccc2n1 (centres undefined) | · | · | -10 | · | · | ·
CCS(=O)(=O)c1ncc(Cl)c(C(=O)Nc2ccc(C)cc2)n1 | -98* | -3 | 84* | · | · | ·
COc1ccc(C2(C(=O)c3ccccc3)C(=O)c3ccccc3C2=O)cc1 | -3 | -4 | 55* | · | 26 | ·
O=C1c2ccccc2C(Nc2ccccc2)N1c1ccc(Cl)cn1 (centres undefined) | · | 1 | -14 | -6 | 0 | 17
CN(C)CCNc1ncnc2c1ncn2[C@H]1CN(Cc2cccs2)C[C@@H](CO)O1 | · | · | -9 | · | · | ·
COc1ccccc1C=NNC(=O)NN=Cc1ccccc1OC | · | · | 65* | · | · | ·
CC(=O)OCCN(C)c1cc(SC(C)C)c2nonc2c1[N+](=O)[O-] | 11 | 2 | 3 | 5 | 10 | -16
Fc1ccc(-c2cc(-c3ccccc3)nc(-n3cccn3)n2)cc1 | -69* | 1 | -4 | -2 | -19 | 24
CC(C)c1ccc(NC(=O)Nc2cc3sccc3n2C)cc1 | -77* | 9 | 1 | -3 | 9 | -17
O=C1Nc2c(Cl)cccc2C1=O | · | · | 9 | · | · | ·
O=C(c1cc(Br)c[nH]1)N1CCSCC1 | -84* | 1 | -3 | · | · | ·
C[C@H](CO)N1C[C@H](C)[C@H](CN(C)C(=O)NC2CCCCC2)Oc2cc(-c3cccnc3)ccc2S1(=O)=O | · | · | -14 | · | · | ·
O=[N+]([O-])c1ccccc1N(S(=O)(=O)c1ccccc1)S(=O)(=O)c1ccccc1 | · | · | -3 | · | · | ·
CCOC(=O)[C@]12CCC=C1N(Cc1ccco1)C(=O)[C@H](CC(=O)NCC13CC4CC(CC(C4)C1)C3)C2 | · | · | 0 | · | · | ·
CN(C)CCCN(C(=O)c1cc2cc([N+](=O)[O-])ccc2s1)c1nc2cc3c(cc2s1)OCCO3 | -34 | · | 91* | · | · | ·
COc1cccc(N2CCN(Cc3nnnn3C3CCCCC3)CC2)c1 | -60* | 1 | -3 | -4 | -1 | 3
COc1ccc(N(C(C)C(=O)Nc2ccc(S(=O)(=O)N3CCOCC3)cc2)S(C)(=O)=O)cc1 (centres undefined) | -6 | 1 | -2 | -6 | -6 | -1
O=C(/C=C/Nc1ccc(F)cc1)c1ccco1 | 4 | -2 | 60* | -24 | 48 | 29
COc1cc2c3nnc(-c4ccc(F)cc4)c-3cn(Cc3cccc(F)c3)c2cc1OC | -6 | -1 | -9 | -3 | 46 | -9
CCc1nc2ccc(C(=O)Nc3cccc(OCC(=O)N(C)C)c3)cn2c1N(CC)CCOC | · | · | -8 | · | · | ·
Cc1onc(-c2ccccc2)c1C(=O)Nc1sc2c(c1C(N)=O)CCC2 | -59* | 0 | -7 | 4 | 13 | 26
c1ccc(-c2nn[nH]n2)nc1 | -59* | 4 | -1 | · | -16 | ·
COc1ccc(C(=O)N2CCOCC2c2cc(C(=O)NCc3ccccc3)no2)cc1 (centres undefined) | · | · | -1 | · | · | ·
COc1cccc(C=Cc2nccc3ccccc23)c1OC | · | · | 61* | · | · | ·
Clc1ncnc2c1oc1ccccc12 | 11 | -2 | 65* | -47 | 11 | -39
Cn1nc(C(C)(C)C)cc1N1C(=O)CCC1(C)C(=O)NC1CCCC1 (centres undefined) | · | · | 1 | · | · | ·
